Test results as given in the OligoGym collection.

Molecular target: LAMB4
Test: pooled miR-30 sensor sort-seq; sequence = guide strand
Conditions: shRNA
Further: reference of the scale not given here.

| Sequence | sensor-assay potency score (higher = more potent) |
| --- | --- |
| TATTTTGACAAGTTCATCGGTT | 0.404 |
| TATTGTATCTTTCAGATCTTGA | 0.0271 |
| TTTGTTAGTCCTGTAGTGCTTG | 0.084 |
| TTAGCTGTTTAACTTTTCCTAA | -0.989 |
| TTTGACTGTAGAGTCTTGGGTA | 0.734 |
| TTCACTTATACTTTCGATCTGA | 0.249 |

Molecular target: LAMC1
Test: as above
Conditions: shRNA

| Sequence | sensor-assay potency score (higher = more potent) |
| --- | --- |
| TTCAATATTACATTCATCTATG | -0.485 |
| TAGGACTTGAGAACTTTGGGAT | 0.474 |
| TTCATCAGTACACAAGGCCTGC | -0.475 |
| TTCCTTTAGTCTATCCTCGAAG | -0.66 |
| TTGTCTTTGCAAACACATCTTC | -0.117 |
| TTCGCTTGTTCATACTTCCTAT | 0.107 |
| TTCTTTTGGACAGCGCTCGCGA | -0.297 |
| TCGTTCTTCATACACTCGCTTG | -1.26 |
| TACATTTACATCTGCCACCTAC | -0.06 |
| TATGAGACTCTCTAATTCCTGG | -0.463 |
| TTTGCAATTACACACCAGCTTA | -0.786 |
| TTGACTTCAAGTTCCTTCCCTC | 0.467 |

Molecular target: LANCL2
Test: as above
Conditions: shRNA

| Sequence | sensor-assay potency score (higher = more potent) |
| --- | --- |
| AATCACATCGCTACACTCCATG | -1.26 |
| AAGTTTTGTGACACATTCCTGG | 0.068 |
| TTTAATTTTGGTCTGGATCCGT | 0.159 |
| TTTCAAGTACTTCTCCTCCTTA | -0.0935 |
| TTAACATATAGTAAATTCCAGC | -0.758 |
| TATGAAATTATGAATGATCTTC | 0.142 |
| TAATAGCTGACTCACACACGGT | -0.857 |
| TGATTCTTGGCAGACAACCGAT | -0.954 |
| TTTCTTGGTCCACTTTTGCTGC | -1.18 |
| TTTTGTGACACATTCCTGGGAC | 0.967 |
| AATAATAGCATTGACTACCTCT | 0.441 |
| TTTCTGTCAAGGTTTCTTGGTC | -0.185 |

Molecular target: LARP1B
Test: as above
Conditions: shRNA

| Sequence | sensor-assay potency score (higher = more potent) |
| --- | --- |
| TAGACTGTGTCTTAGATTGAGA | -0.454 |
| TTCTTCTGAAGAACATAGCTGA | 0.273 |
| TGAAACATCAAATAACTTCTGA | 0.226 |
| TTTACTAATGAGATTTAGCTTC | -0.374 |
| TAAATGTGTTTTTTCGTCCTAT | 0.39 |
| TAGGATCTTGTAACCTAGGTGT | 0.016 |
| TTCTACTTCTGTGCTATCCTTC | 0.509 |
| TTTCTTGACTCTCTGATCTTAC | -0.67 |
| TTTATTGAAGTGATCTCTGAGG | -0.332 |
| TGATCTTACAACATCTAAGTGG | -0.00509 |
